Holding throughout (format): functional
Experiment [1] relates to Plasmodium falciparum. Description: GSK_TCMDC: Inhibition of Plasmodium falciparum 3D7 in whole red blood cells, using parasite LDH activity as an index of growth. Test compounds present at 2uM.
For experiment [2], the system named is Plasmodium falciparum. Description: GSK_TCMDC: Inhibition of Plasmodium falciparum Dd2 in whole red blood cells, using parasite LDH activity as an index of growth. Test compounds present at 2uM.
The test system of experiment [3] is HepG2. Description: GSK_TCMDC: Percent inhibition of human HepG2 cell line. Test compounds present at 10uM.

From ChEMBL document CHEMBL1157539, “Thousands of chemical starting points for antimalarial lead identification” (Nature, 2010) come the findings set out here.

Structures are written as SMILES.

Regarding `CCOC(=O)NOC(C(=O)O)c1ccccc1` (stereo not drawn), the Inhibition – broadly, the percentage by which the read-out fell short of the control – came out at 99% in experiment [1], 17% in experiment [2] and 4% in experiment [3].
On the same counts, the results for `CN(C)Cc1ccc(-c2ccc3c(Nc4ccc(Oc5ccccc5)cc4)ccnc3c2)o1` are 100%, 100% and 10%.
Regarding `CCOC(=O)c1ccc(NC(=O)c2ccccc2C(=O)O)cc1`, the Inhibition in experiment [1] was found to be 92%; in experiment [2], 0%; in experiment [3] it was 2%.
On the same counts, the results for `COc1ccc(CCCc2nc(N)nc(N)c2-c2ccc(Cl)cc2)cc1` are 94%, 0% and 65%.
As to `CCCCCCc1cc2cc(-c3csc(C=Cc4ccccc4)n3)c(=O)oc2cc1O`, the Inhibition in experiment [1] is given as 96%; in experiment [2] it was 75%; in experiment [3], 17%.
For the compound `CCn1cc(C=C2Oc3c(ccc(O)c3CN3CCCCC3)C2=O)c2cc(OC)ccc21`, the Inhibition came out at 99% in experiment [1], 99% in experiment [2] and 0% in experiment [3].
Turning to `COc1ccc(NC(=O)C2c3ccccc3C(=O)N(CC(C)C)C2c2cccs2)cc1OC` (stereo not drawn), the Inhibition was determined as 100% in experiment [1], 98% in experiment [2] and 6% in experiment [3].
For `CC(C)(C)OC(=O)N1CCN(c2ccccc2NC(=O)c2cccc(C(F)(F)F)c2Oc2ccc(F)cc2)CC1`, the results for the Inhibition in experiment [1], in experiment [2] and in experiment [3] were 100%, 9% and 3%, respectively.
For `Cc1cccc2nc(-c3cccc(-c4cccc(NC(=O)Nc5cccc(C#N)c5)c4)c3)[nH]c12`, the figures for the Inhibition in experiment [1], in experiment [2] and in experiment [3] were 100%, 99% and 22%, respectively.
On the same counts, the results for `CCOc1cc(C)ccc1C1CCN(CCN2CCC(CNC(=O)c3ccc(-c4ccc(C(F)(F)F)cc4)cc3)CC2)CC1` are 98%, 89% and 53%.
On the same counts, the results for `Cc1cccc2nc(-c3ccc(-c4cccc(CN5CCC(C(N)=O)CC5)c4)s3)[nH]c12.O=C(O)C(F)(F)F` are 86%, 16% and 1%.
On the same counts, the results for `N#Cc1cccc(CNC(=O)c2cccc(Nc3ccnc4ccc(F)cc34)c2)c1.O=C(O)C(F)(F)F` are 87%, 26% and 0%.
Consider `COCCNCc1ccc(-c2ccc(CNc3ccc4ncccc4c3)cc2)cc1.O=C(O)C(F)(F)F`, for which the Inhibition in experiment [1] came to 85%; in experiment [2] it was 4%; in experiment [3] it was 41%.
For `Fc1cc(Cl)ccc1Nc1ccnc2cc(I)ccc12`, the results for the Inhibition in experiment [1], in experiment [2] and in experiment [3] were 90%, 10% and 11%, respectively.
As to `CCNc1cc(C)nc(Nc2ccc(NC(=O)c3cccs3)cc2)n1`, the results for the Inhibition in experiment [1], in experiment [2] and in experiment [3] were 100%, 50% and 21%, respectively.
Consider `CC(O)CNc1nc2ccccc2n1CC(=O)Nc1cccc(C(=O)Nc2cccc(C(F)(F)F)c2)c1` (stereo not drawn), for which the Inhibition in experiment [1] is on record as 99%; in experiment [2], 95%; in experiment [3], 2%.
On to `Cc1cccc(NC(=O)c2ccc(C(=O)NC3CCN(CC4CCCCC4)CC3)cc2)c1.O=C(O)C(F)(F)F`, for which the results for the Inhibition in experiment [1], in experiment [2] and in experiment [3] were 95%, 18% and 14%, respectively.
Regarding `O=C(/C=C/c1ccc(Cl)c(Cl)c1)NC1CCC(CN2CCC(Cc3cc4ccccc4[nH]3)CC2)CC1` (stereo not drawn), the Inhibition in experiment [1] is on record as 100%; in experiment [2] it was 74%; in experiment [3] it was 99%.
On the same counts, the results for `O=S(=O)(c1cc(Cl)ccc1Cl)N1CCCCC(c2ccc(C(F)(F)F)cc2)=N1` are 87%, 68% and 15%.
Turning to `Cc1c(S(=O)(=O)Nc2ccc3ccn(CCN(C)C)c3c2)sc2ccc(Cl)cc12.Cl`, the Inhibition in experiment [1] is given as 98%; in experiment [2] it was 94%; in experiment [3], 15%.
With `CCc1c[nH]c2c(N3CCCC3=O)cc(C(=O)N[C@@H](Cc3ccccc3)[C@H](O)CNC(C)(C)CCCC(C)C)cc12.O=CO`, the figures for the Inhibition in experiment [1], in experiment [2] and in experiment [3] were 96%, 97% and 22%, respectively.
In the case of `Cc1ccccc1OCC(O)CNC1CCC(NCC(O)COc2ccccc2C)CC1` (stereo not drawn), the Inhibition in experiment [1] is recorded as 98%; in experiment [2], 24%; in experiment [3] it was 96%.
`CN(C)CCC1CCN(CCS(=O)(=O)c2cccc(Nc3ccc(-c4ccsc4)cn3)c2)CC1`: the Inhibition was 97% in experiment [1], 6% in experiment [2] and 49% in experiment [3].
As to `CCOC(=O)C1=C(C)N=c2sc(=Cc3ccccc3O)c(=O)n2C1c1ccc(OC)c2ccccc12` (stereo not drawn), the Inhibition in experiment [1] came out at 97%; in experiment [2] it was 38%; in experiment [3], 0%.
`COc1cccc(-c2cc(C(=O)NC3CCC(N4CCC(c5ccccc5C)CC4)CC3)[nH]n2)c1` (stereo not drawn): the Inhibition in experiment [1] came out at 99%; in experiment [2], 58%; in experiment [3], 60%.
Regarding `CC(=O)N1N=C(c2ccc(Cl)cc2)Sc2c1nc(C1CCCCC1)n2C(C)=O`, the Inhibition in experiment [1] turned out to be 100%; in experiment [2], 67%; in experiment [3] it was 1%.
For the compound `Cc1cc(N2CC=CCC2)nc(NC(=N)Nc2ccc(Cl)cc2)n1`, the Inhibition in experiment [1] was 100%; in experiment [2], 78%; in experiment [3], 0%.
As to `CC(C)NCc1ccc(-c2ccc(NC(=O)c3cccc(C#N)c3)cc2)cc1.O=C(O)C(F)(F)F`, the Inhibition in experiment [1] was determined as 99%; in experiment [2], 77%; in experiment [3], 40%.
On the same counts, the results for `Cc1nccn1CCNC(=O)CN1CCC2(CCC1=O)CC(=O)c1ccccc1O2` (stereo not drawn) are 98%, 4% and 0%.
On the same counts, the results for `CCCCNCc1ccc(-c2nc(CN(Cc3ccc(Cl)c(Cl)c3)S(=O)(=O)c3ccc(NC(C)=O)cc3)cs2)cc1.O=C(O)C(F)(F)F` are 96%, 20% and 30%.
Regarding `CC(C)Nc1cc(C(=O)N[C@@H](Cc2ccccc2)[C@H](O)CNCc2cccc(C(F)(F)F)c2)c(F)c(N2CCCCS2(=O)=O)c1.O=CO`, the Inhibition in experiment [1] amounted to 93%; in experiment [2], 78%; in experiment [3], 0%.
Consider `C=C[C@]1(C)C[C@@H](OC(=O)NC(=O)C2CCN(C(=O)CSc3ccccc3)CC2)[C@]2(C)[C@H](C)CC[C@]3(CCC(=O)[C@H]32)[C@@H](C)[C@@H]1O`, for which the Inhibition in experiment [1] is given as 93%; in experiment [2] it was 74%; in experiment [3], 0%.
For the compound `Cc1ccc2[nH]c(-c3ccccc3Nc3ccnc4cc(-c5nccs5)ccc34)nc2c1.Cl`, the Inhibition stood at 100% in experiment [1], 100% in experiment [2] and 40% in experiment [3].
On to `CC1CCN(CC[C@H]2CCCN2S(=O)(=O)c2cccc(NC(=O)c3ccc(-c4ccc(Cl)cc4)o3)c2)CC1`, for which the values for the Inhibition in experiment [1], in experiment [2] and in experiment [3] were 100%, 65% and 45%, respectively.
Take `Nc1nccc2ccc(-c3ccsc3)cc12.O=C(O)C(F)(F)F`: the Inhibition in experiment [1] was 100%; in experiment [2], 89%; in experiment [3], 38%.
With `O=C(Cc1c[nH]cn1)Nc1cccc(-c2ccc(-c3nc4ccccc4[nH]3)cc2)c1`, the Inhibition in experiment [1] is 99%; in experiment [2], 72%; in experiment [3], 7%.
Turning to `O=C(O)C(F)(F)F.Oc1ccc(CCCNc2nc(NCc3cccc4ccccc34)nc(NC3CCNCC3)n2)cc1`, the values for the Inhibition in experiment [1], in experiment [2] and in experiment [3] were 91%, 0% and 8%, respectively.
On the same counts, the results for `CCCCCN1CCC(NS(=O)(=O)c2ccc(C(=O)Nc3cccc(C(F)(F)F)c3)cc2)C1.O=C(O)C(F)(F)F` (stereo not drawn) are 94%, 0% and 14%.
On to `N#Cc1ccc(N(CCOc2ccc(Cl)c(Cl)c2)Cc2ccccc2C(F)(F)F)cc1C(F)(F)F`, for which the figures for the Inhibition in experiment [1], in experiment [2] and in experiment [3] were 90%, 57% and 13%, respectively.
As to `CC(=O)Nc1cccc(/C=C/C(=O)N2CCC(N3CCCCC3)CC2)c1`, the figures for the Inhibition in experiment [1], in experiment [2] and in experiment [3] were 96%, 0% and 1%, respectively.
On the same counts, the results for `CCCN(Cc1nnc(-c2ccco2)o1)C(=O)C1CCN(c2ncc(C(F)(F)F)cc2Cl)CC1` are 98%, 92% and 19%.
For `Cc1ccccc1C1CCN(C2CCC(NC(=O)/C=C/c3cccc(Cl)c3Cl)CC2)CC1` (stereo not drawn), the Inhibition was found to be 94% in experiment [1], 23% in experiment [2] and 74% in experiment [3].
For `C=C1N(C)c2cc([N+](=O)[O-])c(N)cc2C1(C)C`, the results for the Inhibition in experiment [1], in experiment [2] and in experiment [3] were 98%, 83% and 22%, respectively.
Consider `CC(C)N1CCCN(C(=O)C2CCN(c3ccc(C(=O)N4CCCC4)cn3)CC2)CC1.Cl`, for which the Inhibition in experiment [1] came out at 86%; in experiment [2] it was 12%; in experiment [3], 41%.
With `COc1ccc(CCC(C)(C)NCC(O)c2cccc(C(F)(F)F)c2)cc1` (stereo not drawn), the Inhibition in experiment [1] came out at 99%; in experiment [2], 98%; in experiment [3], 26%.
On the same counts, the results for `CN(C)CCOc1ccc2nc(-c3cccc(OCc4ccccc4)c3)[nH]c2c1C#N` are 100%, 86% and 48%.
As to `CCN(CCCNc1nc(=S)[nH]c2cc(OC)c(OC)cc12)c1ccccc1`, the values for the Inhibition in experiment [1], in experiment [2] and in experiment [3] were 100%, 23% and 14%, respectively.
With `CCC(=O)Oc1ccc(NC(=O)c2cccc(OC)c2)cc1`, the Inhibition in experiment [1] amounted to 98%; in experiment [2] it was 3%; in experiment [3] it was 17%.
For `Cc1ccc(CN2CCCN(Cc3cccc(NC(=O)c4ccc(Cl)c(Cl)c4)c3)CC2)cc1.O=C(O)C(F)(F)F`, the Inhibition in experiment [1] was determined as 96%; in experiment [2], 18%; in experiment [3], 32%.
In the case of `Cc1nc2nc(N)nc(N)c2c(C)c1Cc1ccc(Cl)cc1.Cl`, the Inhibition in experiment [1] turned out to be 94%; in experiment [2], 22%; in experiment [3], 62%.
With `CCCN(CCC)CCCN(CCCN(CCC)CCC)c1cc(C)nc(Nc2ccc3cc(Br)ccc3c2)n1.Cl`, the Inhibition in experiment [1] is 98%; in experiment [2] it was 99%; in experiment [3], 99%.
`COc1cc(Nc2nccc(Nc3ccc4c(C)n[nH]c4c3)n2)cc2ccccc12.Cl`: the Inhibition was determined as 100% in experiment [1], 82% in experiment [2] and 13% in experiment [3].
With `COc1ccc2nccc(N(C)CC3(O)CCN(CC(O)c4ccc5c(c4)NC(=O)CS5)CC3)c2n1.Cl` (stereo not drawn), the Inhibition in experiment [1] is on record as 100%; in experiment [2], 0%; in experiment [3], 1%.
On the same counts, the results for `Cc1ccccc1C1CCN(C2CCC(NC(=O)/C=C/c3cccc(F)c3)CC2)CC1` (stereo not drawn) are 84%, 38% and 46%.
As for `CS(=O)(=O)N(c1ccccc1)c1cc(C(=O)N[C@@H](Cc2ccccc2)[C@H](O)CNC2CC2)cc(N2CCCC2=O)c1`, the Inhibition was found to be 100% in experiment [1], 98% in experiment [2] and 1% in experiment [3].
As to `O=C(Nc1cccc(-c2ccc(-c3nc4ccccc4[nH]3)cc2)c1)c1csnn1`, the Inhibition in experiment [1] is given as 91%; in experiment [2], 21%; in experiment [3], 31%.
For `CC(CNc1nc(NCC(c2ccccc2)c2ccccc2)c2nc[nH]c2n1)c1ccccc1` (stereo not drawn), the Inhibition in experiment [1] amounted to 93%; in experiment [2] it was 24%; in experiment [3] it was 5%.
Consider `CCNc1cc(C(=O)N[C@@H](Cc2cccc(Cl)c2)[C@H](O)CNC(C)CCCC(C)C)cc(N2CCCCS2(=O)=O)c1.Cl` (stereo partly drawn), for which the Inhibition was 98% in experiment [1], 78% in experiment [2] and 7% in experiment [3].
In the case of `CCN(CC)CCCN(CCCN(CC)CC)c1cc(C)nc(Nc2ccc3cc(Br)ccc3c2)n1.Cl`, the results for the Inhibition in experiment [1], in experiment [2] and in experiment [3] were 100%, 73% and 12%, respectively.
As for `COC(=O)c1cccc(CNCc2ccc(-c3cccc(-c4nc5ccccc5[nH]4)c3)cc2)c1.O=C(O)C(F)(F)F`, the values for the Inhibition in experiment [1], in experiment [2] and in experiment [3] were 100%, 46% and 5%, respectively.
With `CCOc1ccc2c(=NN=Cc3cc(OC)c(OC)cc3OC)cc(C)[nH]c2c1`, the Inhibition stood at 100% in experiment [1], 97% in experiment [2] and 24% in experiment [3].
